# Assay results from PubChem BioAssay AID1159580 (chemical genetic matrix, 2015).
# Values joined by “and” are separate entries in the source; they are usually repeats but may differ in a detail not shown here. Equal entries are not always repeated. The whole screen tested about 5,500 compounds, of which about 2,000 (36%) were called active. Another 18% or so got no clear call; they are omitted. The list shows a part of the results. A number with no mark means an inactive call. Rule as the data show it: active = normalized growth mostly below about 0.91 (no sharp cut-off); inconclusive = no clear call, values can overlap the other calls; inactive = mostly above about 0.92.
# Experiment: chemical genetic growth profiling, strain panel (AID 1159580);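 also: tested at 20 µM; growth read once vehicle control cultures reached saturation at 30 °C; 1 = growth at the plate median or of vehicle wells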
# Conditions: growth OD
compound,measurement,setting,value
Cn1c(=O)c2c(ncn2C)n(C)c1=O,normalized growth,"S. cerevisiae deletion strains, locus YJR043C, strain POL32, stronger effect = lower value",1.02
same,normalized growth,"S. cerevisiae deletion strains, locus YJR066W, strain TOR1, stronger effect = lower value",0.97
same,normalized growth,"S. cerevisiae deletion strains, locus YJR075W, strain HOC1, stronger effect = lower value",1
same,normalized growth,"S. cerevisiae deletion strains, locus YKL009W, strain mrt4, stronger effect = lower value",1.03
same,normalized growth,"S. cerevisiae deletion strains, locus YKL068W, stronger effect = lower value",1.01
same,normalized growth,"S. cerevisiae deletion strains, locus YKL085W, strain MDH1 (second series), stronger effect = lower value",0.991
same,normalized growth,"S. cerevisiae deletion strains, locus YKL085W, strain MDH1, stronger effect = lower value",0.991
same,normalized growth,"S. cerevisiae deletion strains, locus YKL160W, strain elf1, stronger effect = lower value",1.02
same,normalized growth,"S. cerevisiae deletion strains, locus YKR001C, strain vps1, stronger effect = lower value",1
same,normalized growth,"S. cerevisiae deletion strains, locus YKR026C, strain gcn3, stronger effect = lower value",0.965
same,normalized growth,"S. cerevisiae deletion strains, locus YKR091W, strain srl3, stronger effect = lower value",0.969
same,normalized growth,"S. cerevisiae deletion strains, locus YLL001W, strain dnm1, stronger effect = lower value",0.932
same,normalized growth,"S. cerevisiae deletion strains, locus YLL026W, stronger effect = lower value",0.962
same,normalized growth,"S. cerevisiae deletion strains, locus YLL041C, strain sdh2, stronger effect = lower value",0.976
same,normalized growth,"S. cerevisiae deletion strains, locus YLR027C, strain aat2, stronger effect = lower value",0.976
same,normalized growth,"S. cerevisiae deletion strains, locus YLR039C, strain RIC1, stronger effect = lower value",0.989
same,normalized growth,"S. cerevisiae deletion strains, locus YLR058C, strain SHM2, stronger effect = lower value",1
same,normalized growth,"S. cerevisiae deletion strains, locus YLR102C, strain apc9, stronger effect = lower value",1.01
same,normalized growth,"S. cerevisiae deletion strains, locus YLR113W, strain HOG1, stronger effect = lower value",1.04
same,normalized growth,"S. cerevisiae deletion strains, locus YLR221C, strain rsa3, stronger effect = lower value",0.89 (active)
same,normalized growth,"S. cerevisiae deletion strains, locus YLR258W, strain gsy2, stronger effect = lower value",0.976
same,normalized growth,"S. cerevisiae deletion strains, locus YLR262C, strain YPT6 (second series), stronger effect = lower value",0.996
same,normalized growth,"S. cerevisiae deletion strains, locus YLR262C, strain YPT6, stronger effect = lower value",0.988
same,normalized growth,"S. cerevisiae deletion strains, locus YLR268W, strain sec22, stronger effect = lower value",1.03
same,normalized growth,"S. cerevisiae deletion strains, locus YLR320W, strain mms22, stronger effect = lower value",0.987
same,normalized growth,"S. cerevisiae deletion strains, locus YLR330W, strain CHS5, stronger effect = lower value",0.999
same,normalized growth,"S. cerevisiae deletion strains, locus YLR342W, strain FKS1 (second series), stronger effect = lower value",1.03
same,normalized growth,"S. cerevisiae deletion strains, locus YLR342W, strain FKS1, stronger effect = lower value",0.983
same,normalized growth,"S. cerevisiae deletion strains, locus YLR357W, strain rsc2, stronger effect = lower value",0.98
same,normalized growth,"S. cerevisiae deletion strains, locus YLR370C, strain arc18, stronger effect = lower value",0.936
same,normalized growth,"S. cerevisiae deletion strains, locus YLR371W, strain rom2, stronger effect = lower value",0.989
same,normalized growth,"S. cerevisiae deletion strains, locus YLR384C, strain iki3, stronger effect = lower value",0.97
same,normalized growth,"S. cerevisiae deletion strains, locus YLR418C, strain cdc73, stronger effect = lower value",0.947
same,normalized growth,"S. cerevisiae deletion strains, locus YML016C, strain PPZ1, stronger effect = lower value",0.995
same,normalized growth,"S. cerevisiae deletion strains, locus YML032C, strain rad52, stronger effect = lower value",1.01
same,normalized growth,"S. cerevisiae deletion strains, locus YML120C, strain ndi1, stronger effect = lower value",0.926
same,normalized growth,"S. cerevisiae deletion strains, locus YML124C, strain tub3, stronger effect = lower value",1
same,normalized growth,"S. cerevisiae deletion strains, locus YMR058W, strain fet3, stronger effect = lower value",0.96
same,normalized growth,"S. cerevisiae deletion strains, locus YMR078C, strain ctf18, stronger effect = lower value",0.995
same,normalized growth,"S. cerevisiae deletion strains, locus YMR125W, strain sto1, stronger effect = lower value",0.954
same,normalized growth,"S. cerevisiae deletion strains, locus YMR129W, stronger effect = lower value",0.988
same,normalized growth,"S. cerevisiae deletion strains, locus YMR205C, strain PFK2, stronger effect = lower value",0.991
same,normalized growth,"S. cerevisiae deletion strains, locus YMR223W, strain ubp8, stronger effect = lower value",1
same,normalized growth,"S. cerevisiae deletion strains, locus YMR231W, strain pep5, stronger effect = lower value",0.987
same,normalized growth,"S. cerevisiae deletion strains, locus YMR307W, strain GAS1, stronger effect = lower value",0.974 and 0.988
same,normalized growth,"S. cerevisiae deletion strains, locus YNL067W, strain RPL9B, stronger effect = lower value",1
same,normalized growth,"S. cerevisiae deletion strains, locus YNL071W, strain lat1, stronger effect = lower value",0.995
same,normalized growth,"S. cerevisiae deletion strains, locus YNL128W, strain TEP1, stronger effect = lower value",0.997
same,normalized growth,"S. cerevisiae deletion strains, locus YNL175C, strain NOP13, stronger effect = lower value",1.02
same,normalized growth,"S. cerevisiae deletion strains, locus YNL183C, strain NPR1, stronger effect = lower value",0.987
same,normalized growth,"S. cerevisiae deletion strains, locus YNL197C, strain WHI3, stronger effect = lower value",1.12
same,normalized growth,"S. cerevisiae deletion strains, locus YNL209W, strain ssb2, stronger effect = lower value",0.959
same,normalized growth,"S. cerevisiae deletion strains, locus YNL224C, strain SQS1, stronger effect = lower value",1.01
same,normalized growth,"S. cerevisiae deletion strains, locus YNL233W, strain BNI4, stronger effect = lower value",0.984
same,normalized growth,"S. cerevisiae deletion strains, locus YNL248C, strain rpa49, stronger effect = lower value",1.03
same,normalized growth,"S. cerevisiae deletion strains, locus YNL250W, strain rad50, stronger effect = lower value",1.01
same,normalized growth,"S. cerevisiae deletion strains, locus YNL271C, strain bni1, stronger effect = lower value",1.01
same,normalized growth,"S. cerevisiae deletion strains, locus YNL298W, strain CLA4, stronger effect = lower value",1.01
same,normalized growth,"S. cerevisiae deletion strains, locus YNL307C, strain MCK1, stronger effect = lower value",1
same,normalized growth,"S. cerevisiae deletion strains, locus YNL322C, strain KRE1 (second series), stronger effect = lower value",0.963
same,normalized growth,"S. cerevisiae deletion strains, locus YNL322C, strain KRE1, stronger effect = lower value",0.995
same,normalized growth,"S. cerevisiae deletion strains, locus YNR049C, strain mso1, stronger effect = lower value",0.956
same,normalized growth,"S. cerevisiae deletion strains, locus YNR052C, strain pop2, stronger effect = lower value",1
same,normalized growth,"S. cerevisiae deletion strains, locus YOL006C, strain TOP1, stronger effect = lower value",1.04
same,normalized growth,"S. cerevisiae deletion strains, locus YOL012C, strain htz1",0.798
same,normalized growth,"S. cerevisiae deletion strains, locus YOL147C, strain pex11, stronger effect = lower value",0.998
same,normalized growth,"S. cerevisiae deletion strains, locus YOR001W, strain rrp6, stronger effect = lower value",0.979
same,normalized growth,"S. cerevisiae deletion strains, locus YOR061W, strain CKA2, stronger effect = lower value",1.01
same,normalized growth,"S. cerevisiae deletion strains, locus YOR069W, strain VPS5, stronger effect = lower value",1
same,normalized growth,"S. cerevisiae deletion strains, locus YOR070C, strain gyp1, stronger effect = lower value",0.993
same,normalized growth,"S. cerevisiae deletion strains, locus YOR080W, strain dia2, stronger effect = lower value",0.956
same,normalized growth,"S. cerevisiae deletion strains, locus YOR083W, strain WHI5 (second series), stronger effect = lower value",1.02
same,normalized growth,"S. cerevisiae deletion strains, locus YOR083W, strain WHI5, stronger effect = lower value",1.01
same,normalized growth,"S. cerevisiae deletion strains, locus YOR106W, strain vam3, stronger effect = lower value",0.969
same,normalized growth,"S. cerevisiae deletion strains, locus YOR136W, strain idh2, stronger effect = lower value",1.01
same,normalized growth,"S. cerevisiae deletion strains, locus YOR144C, strain elg1, stronger effect = lower value",1
same,normalized growth,"S. cerevisiae deletion strains, locus YOR184W, strain ser1, stronger effect = lower value",1.01
same,normalized growth,"S. cerevisiae deletion strains, locus YOR231W, strain MKK1, stronger effect = lower value",1.04
same,normalized growth,"S. cerevisiae deletion strains, locus YOR265W, strain rbl2, stronger effect = lower value",0.963
same,normalized growth,"S. cerevisiae deletion strains, locus YOR270C, strain vph1, stronger effect = lower value",0.988
same,normalized growth,"S. cerevisiae deletion strains, locus YOR290C, strain snf2, stronger effect = lower value",0.952
same,normalized growth,"S. cerevisiae deletion strains, locus YOR316C, strain cot1, stronger effect = lower value",1.01
same,normalized growth,"S. cerevisiae deletion strains, locus YPL051W, strain arl3, stronger effect = lower value",0.949
same,normalized growth,"S. cerevisiae deletion strains, locus YPL055C, strain LGE1, stronger effect = lower value",0.998
same,normalized growth,"S. cerevisiae deletion strains, locus YPL078C, strain atp4, stronger effect = lower value",1.02
same,normalized growth,"S. cerevisiae deletion strains, locus YPL106C, strain sse1, stronger effect = lower value",0.929
same,normalized growth,"S. cerevisiae deletion strains, locus YPL240C, strain hsp82, stronger effect = lower value",0.974
same,normalized growth,"S. cerevisiae deletion strains, locus YPL241C, strain CIN2, stronger effect = lower value",0.998 and 1.01
same,normalized growth,"S. cerevisiae deletion strains, locus YPL256C, strain CLN2, stronger effect = lower value",1.09
same,normalized growth,"S. cerevisiae deletion strains, locus YPR119W, strain clb2, stronger effect = lower value",0.996
same,normalized growth,"S. cerevisiae deletion strains, locus YPR141C, strain kar3, stronger effect = lower value",0.992
same,normalized growth,"S. cerevisiae deletion strains, locus YPR163C, strain tif3, stronger effect = lower value",0.991
same,normalized growth,"S. cerevisiae deletion strains, locus YPR167C, strain met16, stronger effect = lower value",1
same,normalized growth,"S. cerevisiae deletion strains, strain wtn01, stronger effect = lower value",1.04
same,normalized growth,"S. cerevisiae strains, strain wild type, stronger effect = lower value",1
